# Experimental data taken from PubChem BioAssay (EPA / NIEHS).
# Records with an inconclusive call do not appear. Calls of active or inactive are those of the source. Rule for the calls, unless noted: active = hit-call score of the fitted dose curve at least 0.9, where 1 is the maximum; inactive = score below 0.9.
# Legend:
# [1] = read-out: Interferon-inducible T-cell alpha chemoattractant (ITAC), CXCL11 (gene 6373); test: BSK_BE3C_ITAC: BioMAP Diversity Plus: BE3C Assay for Interferon-inducible T-cell alpha chemoattractant (ITAC) Biomarker Activity (AID 2284279); details: primary human bronchial epithelial cells
# In short: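 The assay measures I-TAC levels by ELISA in human primary bronchial epithelial cell cultures 24 hours after chemical treatment. Values reflect signal increase over the DMSO baseline.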
# [2] = read-out: Interleukin-8 (IL8), CXCL8 (gene 3576); test: BSK_BE3C_IL8: BioMAP Diversity Plus: BE3C Assay for Interleukin-8 (IL8) Biomarker Activity (AID 2284280); details: primary human bronchial epithelial cells
# In short: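 Primary human bronchial epithelial cells (BE3C system) were exposed to test chemical for 24 h, and IL-8 levels were then measured by ELISA. Activity was fitted in the positive (gain-of-signal) direction against a DMSO negative-control baseline.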
# [3] = read-out: Epidermal growth factor receptor (EGFR), EGFR (gene 1956); test: BSK_BE3C_EGFR: BioMAP Diversity Plus: BE3C Assay for Epidermal growth factor receptor (EGFR) Biomarker Activity (AID 2284281); details: primary human bronchial epithelial cells
# In short: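 Human primary bronchial epithelial cells were exposed to compound for 24 h, and cell-surface EGFR was then quantified by ELISA. Activity was fitted in the positive direction against the DMSO vehicle baseline.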
# KRT18 (gene 3875) = test: BSK_BE3C_Keratin818: BioMAP Diversity Plus: BE3C Assay for Keratin 818 Biomarker Activity (AID 2284282); details: primary human bronchial epithelial cells
# In short: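 ELISA readout of Keratin 8/18 in human primary bronchial epithelial cultures after 24 h chemical exposure, DMSO baseline. Parallel SRB staining (0.1%, TCA-fixed, 560 nm) served as cytotoxicity check.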
# [4] = read-out: Matrix Metallopeptidase 9 (MMP9), MMP9 (gene 4318); test: BSK_BE3C_MMP9: BioMAP Diversity Plus: BE3C Assay for Matrix Metallopeptidase 9 (MMP9) Biomarker Activity (AID 2284283); details: primary human bronchial epithelial cells
# In short: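 Human primary bronchial epithelial cells in the BE3C system were dosed with compound for 24 h. MMP-9 was measured by ELISA, and the positive-direction response was fitted relative to DMSO as baseline. Parallel SRB staining gauged cytotoxicity.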
# [5] = read-out: Plasminogen activator inhibitor-1 (PAI1), SERPINE1 (gene 5054); test: BSK_CASM3C_PAI1: BioMAP Diversity Plus: CASM3C Assay for Plasminogen activator inhibitor-1 (PAI1) Biomarker Activity (AID 2284284); details: primary human coronary artery smooth muscle cells;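 note: PAI-1 protein level measured by ELISA 24 h after dosing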
# [6] = read-out: Monocyte Chemoattractant Protein-1 (MCP1), CCL2 (gene 6347); test: BSK_hDFCGF_MCP1: BioMAP Diversity Plus: hDFCGF Assay for Monocyte Chemoattractant Protein-1 (MCP1) Biomarker Activity (AID 2284285); details: primary human foreskin fibroblasts
# In short: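 MCP-1 ELISA readout was taken 24 hours after dosing primary human dermal fibroblasts in the hDFCGF system, with DMSO as baseline. Parallel sulforhodamine B staining of total protein tracked overt cytotoxicity.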
# [7] = read-out: Intercellular Adhesion Molecule 1 (ICAM1), ICAM1 (gene 3383); test: BSK_hDFCGF_ICAM1: BioMAP Diversity Plus: hDFCGF Assay for Intercellular Adhesion Molecule 1 (ICAM1) Biomarker Activity (AID 2284287); details: primary human foreskin fibroblasts
# In short: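 ICAM-1 ELISA readout 24 h after dosing, DMSO as baseline, in human dermal foreskin fibroblast cultures. Cytotoxicity checked in parallel wells by SRB staining (0.1% SRB, 10% TCA fixation, 560 nm).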
# [8] = read-out: TIMP metallopeptidase inhibitor 2 (TIMP2), TIMP2 (gene 7077); test: BSK_hDFCGF_TIMP2: BioMAP Diversity Plus: hDFCGF Assay for TIMP metallopeptidase inhibitor 2 (TIMP2) Biomarker Activity (AID 2284289); details: primary human foreskin fibroblasts
# In short: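 Primary human foreskin fibroblasts in the hDFCGF system, dosed for 24 h; TIMP-2 level measured by ELISA, fitted in the positive direction against DMSO; cytotoxicity checked in parallel by sulforhodamine B total protein staining.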
# [9] = read-out: Thrombomodulin, THBD (gene 7056); test: BSK_LPS_Thrombomodulin: BioMAP Diversity Plus: LPS Assay for Thrombomodulin Biomarker Activity (AID 2284296); details: primary human HUVEC with PBMC
# In short: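 Thrombomodulin on the surface of LPS-activated endothelial/PBMC co-cultures was quantified by ELISA at 24 hours post-dosing, with DMSO as baseline. Parallel SRB total-protein staining flagged overt cytotoxicity.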
# CD69, CD69 (gene 969) = test: BSK_LPS_CD69: BioMAP Diversity Plus: LPS Assay for CD69 Biomarker Activity (AID 2284303); details: primary human HUVEC with PBMC
# In short: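 CD69 surface levels were read by ELISA after 24 h chemical treatment of an LPS-stimulated HUVEC plus PBMC co-culture; positive-direction fit against DMSO vehicle.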
# [10] = target: Oxysterols receptor LXR-alpha (Homo sapiens) (UniProt Q13133); test: ATG_LXRa_TRANS: Attagene TRANS-FACTORIAL HepG2 Assay for human Liver X Receptor alpha (LXRa) (AID 2282980; active = hit-call score of the fitted dose curve at least 0.9, where 1 is the maximum); details: HepG2 Attagene TRANS reporter, LXRa transactivation
# Sequence of Oxysterols receptor LXR-alpha (Homo sapiens) (Q13133 whole entry, looked up, the tested form may be a part): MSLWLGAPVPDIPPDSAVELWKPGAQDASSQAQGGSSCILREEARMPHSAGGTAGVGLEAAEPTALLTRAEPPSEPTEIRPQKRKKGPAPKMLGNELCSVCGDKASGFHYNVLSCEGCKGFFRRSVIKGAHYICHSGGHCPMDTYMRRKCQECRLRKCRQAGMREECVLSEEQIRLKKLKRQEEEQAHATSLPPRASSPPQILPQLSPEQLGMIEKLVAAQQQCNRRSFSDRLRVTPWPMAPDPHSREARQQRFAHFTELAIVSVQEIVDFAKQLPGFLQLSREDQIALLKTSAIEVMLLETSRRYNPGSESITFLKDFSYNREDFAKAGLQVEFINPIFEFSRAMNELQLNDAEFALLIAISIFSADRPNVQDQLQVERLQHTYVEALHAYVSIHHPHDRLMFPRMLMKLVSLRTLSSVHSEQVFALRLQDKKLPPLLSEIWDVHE
# In short: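 HepG2 cells were transiently transfected with multiplexed reporter units driven by chimeric LXRa–GAL4 fusion proteins, then dosed for 24 h. Reporter mRNA was quantified by RT-PCR, fluorescent labelling and capillary electrophoresis; gain of signal fitted against DMSO baseline.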
# [11] = target: human Matrix Metalloproteinase-9 (MMP9), MMP9 (gene 4318) (UniProt P14780); test: NVS_ENZ_hMMP9: NovaScreen (NVS) Enzymatic Assay for human Matrix Metalloproteinase-9 (MMP9) (AID 2283190; active = hit-call score of the fitted dose curve at least 0.9, where 1 is the maximum;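 note: cell-free recombinant MMP9 protease activity read by fluorescent substrate signal; active means inhibition seen as loss of fluorescence signal versus DMSO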)
# Sequence of human Matrix Metalloproteinase-9 (MMP9), MMP9 (gene 4318) (P14780 whole entry, looked up): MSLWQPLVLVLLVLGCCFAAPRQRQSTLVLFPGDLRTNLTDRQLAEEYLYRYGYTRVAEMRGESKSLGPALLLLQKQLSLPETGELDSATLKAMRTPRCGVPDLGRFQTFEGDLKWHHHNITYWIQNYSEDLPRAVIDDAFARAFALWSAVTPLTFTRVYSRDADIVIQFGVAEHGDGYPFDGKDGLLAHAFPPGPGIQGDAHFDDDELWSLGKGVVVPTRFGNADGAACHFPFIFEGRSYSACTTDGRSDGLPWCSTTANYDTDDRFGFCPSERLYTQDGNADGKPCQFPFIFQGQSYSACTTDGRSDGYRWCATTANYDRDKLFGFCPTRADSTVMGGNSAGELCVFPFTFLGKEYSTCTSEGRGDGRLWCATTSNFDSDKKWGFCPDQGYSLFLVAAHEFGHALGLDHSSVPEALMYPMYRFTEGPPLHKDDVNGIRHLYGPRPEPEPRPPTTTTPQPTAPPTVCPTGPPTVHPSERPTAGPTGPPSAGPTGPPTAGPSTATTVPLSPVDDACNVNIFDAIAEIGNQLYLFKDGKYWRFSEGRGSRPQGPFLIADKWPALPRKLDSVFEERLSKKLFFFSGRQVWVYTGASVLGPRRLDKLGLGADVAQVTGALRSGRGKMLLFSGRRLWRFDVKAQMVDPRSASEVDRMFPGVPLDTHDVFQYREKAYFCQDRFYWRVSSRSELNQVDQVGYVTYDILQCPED
# In short: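 Screening concentration 25 uM, duplicate wells, then dose series for confirmation. Cell-free enzymatic reaction measured by fluorescence intensity 1 h post-dosing; decreased signal versus DMSO taken as activity.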
# [12] = test system: guinea pig Dopamine Transporter (DAT), gene 100714898; test: NVS_TR_gDAT: NovaScreen (NVS) Transporter Assay for guinea pig Dopamine Transporter (DAT) (AID 2283369; active = hit-call score of the fitted dose curve at least 0.9, where 1 is the maximum;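 note: active compounds lower bound radioligand signal relative to DMSO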)
# In short: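 Guinea pig striatal membranes; radioligand displacement measured by filter-based scintillation counting 2 h after dosing. Initial duplicate screen at 25 uM, then concentration-response up to 50 uM for hits; loss of signal versus DMSO baseline.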
# [13] = CEETOX_H295R_ANDR: CeeTox H295R High-throughput Steroidogenesis Assay for Androstenedione (ANDR) (AID 2283436); details: actives raise or lower the signal
# In short: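 Medium from 48 h chemical-treated H295R adrenal cells was extracted with MTBE and androstenedione measured by LC-MS/MS. Activity was fit in both directions relative to DMSO. Cytotoxic concentrations were re-tested after dilution until MTT viability reached ≥70%.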
# [14] = CEETOX_H295R_TESTO: CeeTox H295R High-throughput Steroidogenesis Assay for Testosterone (TESTO) (AID 2283457); details: actives raise or lower the signal;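 note: cells exposed to chemicals for 48 h before medium collection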
# In short: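 H295R human adrenal cells in DMEM/F12 with ITS+ and Nu-Serum, exposed to chemicals for 48 h. Testosterone in medium measured by MTBE extraction, reverse-phase HPLC-MS/MS; bidirectional fit versus DMSO baseline. MTT viability checked in same wells.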
# [15] = STM_H9_OrnithineISnorm_perc: Stemina devTOX quickPredict H9 human embryonic stem cell (hESC)-based Assay for Ornithine (ORN) Metabolite Biomarker, Normalized (AID 2283712);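 note: ornithine released into spent medium during last day measured by mass spectrometry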
# In short: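 Ornithine in spent medium from the last 24 h of a 72 h exposure, deproteinised and quantified by UPLC-HRMS against an isotope-labelled internal standard, expressed relative to 0.1% DMSO. Pluripotent H9 cells; compound refreshed every 24 h.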
# [16] = STM_H9_CystineISnorm_perc: Stemina devTOX quickPredict H9 human embryonic stem cell (hESC)-based Assay for Cystine (CYSS) Metabolite Biomarker, Normalized (AID 2283713)
# In short: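 Cystine in spent media from the last 24 h of a 72 h H9 hESC exposure (daily re-dosing), measured by UPLC-HRMS. Values normalized to isotopic internal standard, then to 0.1% DMSO; viability via CellTiter-Fluor.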
# [17] = STM_H9_OrnCyssISnorm_ratio: Stemina devTOX quickPredict H9 human embryonic stem cell (hESC)-based Assay for Ornithine (ORN):Cystine (CYSS) Ratio (AID 2283714; active = hit-call score of the fitted dose curve at least 0.9, where 1 is the maximum)
# In short: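 Ratio of internal-standard-normalized ornithine to cystine, measured by UPLC-HRMS in spent media from the last 24 h. H9 cells kept pluripotent, dosed 72 h with daily media and compound renewal; DMSO 0.1% serves as baseline.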
# [18] = STM_H9_NormalizedViability: Cytotoxicity Assessment at 120 hours in the Stemina devTOX quickPredict H9 human embryonic stem cell (hESC)-based Assay (AID 2283784; active = hit-call score of the fitted dose curve at least 0.9, where 1 is the maximum)
# In short: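 Viability endpoint: background-corrected CellTiter-Fluor RFU expressed relative to the 0.1% DMSO mean on each plate. Undifferentiated H9 cells were treated with daily re-dosing and media change, and loss of signal was fitted.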
smiles,measurement,setting,value
O=[N+]([O-])O,outcome,[1],inactive
same,outcome,[2],inactive
same,outcome,[3],inactive
same,outcome,KRT18 (gene 3875),inactive
same,outcome,[4],inactive
same,outcome,[5],inactive
same,outcome,[6],inactive
same,outcome,[7],inactive
same,outcome,[8],inactive
same,outcome,[9],inactive
same,outcome,"CD69, CD69 (gene 969)",inactive
C[N+](=O)[O-],outcome,[10],inactive
same,AC50,[11],1.45 µM (active)
CNC(=O)Oc1cc(C)c(SC)c(C)c1,AC50,[12],25 µM (active)
same,AC50,[13],37.7 µM (active)
same,AC50,[14],36 µM (active)
Cc1ccc(OP(=O)(Oc2ccc(C)cc2)Oc2ccc(C)cc2)cc1 (tested in a mixture with another compound),outcome,[15],inactive
same,AC50,[16],58.4 µM (active)
same,AC50,[17],61.9 µM (active)
same,outcome,[18],inactive
